The nature of assay [1]: qHTS of pediatric cancer cell lines to identify multiple opportunities for drug repurposing: Primary screen for BT-37 cells (AID 1347094). In a few lines:
(§1)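 Luminescence from CellTiter-Glo served as readout of metabolically active cells after 48 h compound exposure. Titrations: MIPE 11-point, from 0.78 nM; NPC 8-point, from 0.59 nM (final). Concentration-response curves came straight from the primary screen.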

A short description of assay [2]: qHTS of pediatric cancer cell lines to identify multiple opportunities for drug repurposing: Primary screen for NB-EBc1 cells (AID 1347095). Put shortly:
as §1

Assay [3] can be described thus: qHTS of pediatric cancer cell lines to identify multiple opportunities for drug repurposing: Primary screen for U-2 OS cells (AID 1347096). Note: nearly all actives have a fitted effect of over 50% in size. Put shortly:
(§2)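 Viability after 48 h compound treatment at 37C, 500-1,000 cells/well, read as ATP luminescence with CellTiter-Glo. Primary screens used 11-point (MIPE, 0.78 nM-46 µM) or 8-point (NPC, 0.59 nM-46 µM) final concentrations; follow-up screens used 11-point dilutions.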

A short description of assay [4]: qHTS of pediatric cancer cell lines to identify multiple opportunities for drug repurposing: Primary screen for Saos-2 cells (AID 1347097). Note: nearly all actives have a fitted effect of over 40% in size. In a few lines: as §1
The nature of assay [5]: qHTS of pediatric cancer cell lines to identify multiple opportunities for drug repurposing: Primary screen for SK-N-SH cells (AID 1347098). Note: nearly all actives have a fitted effect of over 65% in size. Put shortly:
(§3)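 Cells (500-1,000/well) rested 5 h, then received compounds for 48 h; metabolically active cells were measured by CellTiter-Glo luminescence. Final concentrations spanned up to 46 µM (MIPE, 11-point) or 0.59 nM-46 µM (NPC, 8-point) in primary screens, 11-point in follow-ups.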

A short description of assay [6]: qHTS of pediatric cancer cell lines to identify multiple opportunities for drug repurposing: Primary screen for NB1643 cells (AID 1347099). Note: nearly all actives have a fitted effect of over 50% in size. In a few lines:
as §1

Assay [7] in a line: qHTS of pediatric cancer cell lines to identify multiple opportunities for drug repurposing: Primary screen for LAN-5 cells (AID 1347100). Put shortly: as §2
The nature of assay [8]: qHTS of pediatric cancer cell lines to identify multiple opportunities for drug repurposing: Primary screen for BT-12 cells (AID 1347101). Note: nearly all actives have a fitted effect of over 25% in size. In a few lines:
as §3

Assay [9] is described as follows: qHTS of pediatric cancer cell lines to identify multiple opportunities for drug repurposing: Primary screen for Rh18 cells (AID 1347102). Note: nearly all actives have a fitted effect of over 65% in size. Put shortly: as §2
Assay [10] is described as follows: qHTS of pediatric cancer cell lines to identify multiple opportunities for drug repurposing: Primary screen for OHS-50 cells (AID 1347103). Note: nearly all actives have a fitted effect of over 40% in size. Put shortly:
as §3

The nature of assay [11]: qHTS of pediatric cancer cell lines to identify multiple opportunities for drug repurposing: Primary screen for RD cells (AID 1347104). Note: nearly all actives have a fitted effect of over 55% in size. In a few lines: as §1
The nature of assay [12]: qHTS of pediatric cancer cell lines to identify multiple opportunities for drug repurposing: Primary screen for MG 63 (6-TG R) cells (AID 1347105). Note: nearly all actives have a fitted effect of over 50% in size. Put shortly:
as §1

The nature of assay [13]: qHTS of pediatric cancer cell lines to identify multiple opportunities for drug repurposing: Primary screen for Rh30 cells (AID 1347107). Note: nearly all actives have a fitted effect of over 75% in size. In a few lines: as §2
The nature of assay [14]: qHTS of pediatric cancer cell lines to identify multiple opportunities for drug repurposing: Primary screen for Rh41 cells (AID 1347108). Note: nearly all actives have a fitted effect of over 70% in size. In a few lines:
as §1

The nature of assay [15]: qHTS of pediatric cancer cell lines to identify multiple opportunities for drug repurposing: Confirmatory screen for NB1643 cells (AID 1347109). Note: nearly all actives have a fitted effect of over 45% in size. In a few lines: as §2
Assay [16] is described as follows: qHTS of pediatric cancer cell lines to identify multiple opportunities for drug repurposing: Confirmatory screen for A673 cells (AID 1347110). Note: nearly all actives have a fitted effect of over 65% in size. In a few lines:
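A673 cells at 500-1,000 cells/well were dosed 5 h after plating, in dilution series up to 46 uM final; primary runs used 8 or 11 points and confirmatory runs used 11 points. Viability was read by CellTiter-Glo luminescence after 48 h, against DMSO and 2.3 uM bortezomib controls.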

A short description of assay [17]: qHTS of pediatric cancer cell lines to identify multiple opportunities for drug repurposing: Confirmatory screen for SK-N-MC cells (AID 1347111).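 Note: cells exposed to compound for 48 h before the readout; nearly all actives have a fitted effect of over 70% in size.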 Put shortly:
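SK-N-MC cells at 500-1,000 cells/well in growth media were pre-incubated 5 h, then exposed to compounds at 11-point dilutions for 48 h at 37 degrees C, 5% CO2. Viability was read as CellTiter-Glo luminescence.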

A short description of assay [18]: qHTS of pediatric cancer cell lines to identify multiple opportunities for drug repurposing: Confirmatory screen for BT-12 cells (AID 1347112). Note: nearly all actives have a fitted effect of over 55% in size. Put shortly:
as §2

Assay [19] in a line: qHTS of pediatric cancer cell lines to identify multiple opportunities for drug repurposing: Confirmatory screen for LAN-5 cells (AID 1347113). Note: nearly all actives have a fitted effect of over 65% in size. In a few lines: as §2
Assay [20] is described as follows: qHTS of pediatric cancer cell lines to identify multiple opportunities for drug repurposing: Primary screen for control Hh wild type fibroblast cells (AID 1347106). Note: nearly all actives have a fitted effect of over 55% in size. In a few lines:
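Cells (500-1,000/well) in growth media were settled 5 h at 37 degrees C, then given compounds for 48 h. Viability was read as CellTiter-Glo luminescence. Primary runs used MIPE at 11 points (0.78 nM-46 µM) and NPC at 8 points (0.59 nM-46 µM); follow-ups used 11 points.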

Records with an inconclusive call do not appear. The source made the active and inactive calls. Calls come from the whole dose curve; as a rule, active = well fitted curve in the direction sought with a large enough effect; inconclusive = small, poorly fitted or top-dose-only effect, or another doubt; inactive = no such curve, though single readings can be large; an effect the other way counts as inactive or inconclusive.

The source of these data is PubChem BioAssay (NCATS).
Potency is the fitted concentration of half-maximal effect.

`CC(C=CC1=C(C)CCCC1(C)C)=CC=CC(C)=CC(=O)Nc1ccc(O)cc1`: the Potency is 17.7 µM (active) in [1]; 3.4 µM (active) in [2]; 42.9 µM (active) in assay [3]; 27 µM (active) in assay [4]; 55.5 µM (active) in [5]; 17.1 µM (active) in assay [6]. The Potency is 3.4 µM (active) in assay [7]; 12.5 µM (active) in [8]; 42.9 µM (active) in assay [9]; 17.7 µM (active) in assay [10]; 34 µM (active) in assay [11]; 27 µM (active) in [12]. Also, the Potency in assay [13] was 42.9 µM (active); in assay [14], 7.62 µM (active); in [15], 42.7 µM (active); in assay [16], 0.38 µM (active); in assay [17] it was 2.4 µM (active); in assay [18], 24 µM (active). Moreover, the Potency in [19] was 6.03 µM (active).
As to `N[C@H]1CN(c2c(F)cc3c(=O)c(C(=O)O)cn(C4C[C@@H]4F)c3c2Cl)CC12CC2` (stereo not given in full), the Potency result in assay [1], in assay [2], in [3], in [4], in assay [5] and in assay [6] was “inactive” in each case. The Potency result in assay [8], in [9], in [10], in [11], in assay [12] and in [20] was “inactive” throughout. Besides, the Potency entry in [13] is “inactive”. The Potency in assay [7] is 21.1 µM (active).
As for `CC(C)(O)[C@H]1CC[C@@](C)([C@H]2[C@@H](O)C[C@@]3(C)[C@@H]4C[C@H](O[C@@H]5O[C@H](CO)[C@@H](O)[C@H](O)[C@@H]5O)[C@H]5C(C)(C)[C@@H](O[C@@H]6OC[C@@H](O)[C@H](O)[C@@H]6O)CC[C@@]56C[C@@]46CC[C@]23C)O1`, the Potency entry in assay [1], in assay [2], in [3], in [4], in [5] and in [6] was “inactive” in each case. Moreover, the Potency entry in assay [7], in [8], in assay [9], in assay [10], in assay [11] and in assay [12] was “inactive” throughout. Also, the Potency result in assay [20] and in [13] was “inactive” each time.
Take `OCc1ccccc1O[C@@H]1O[C@H](CO)[C@H](O)[C@H](O)[C@H]1O`: the Potency entry in [1], in assay [2], in assay [3], in [4], in assay [5] and in [6] was “inactive” throughout. The Potency entry in [7], in assay [8], in [9], in assay [10], in assay [11] and in [12] was “inactive” in each case. The Potency result in assay [20] and in assay [14] was “inactive” in each case.
Regarding `CC(=O)NC(CS)C(=O)O` (stereo not given), the Potency entry in assay [1], in assay [2], in assay [3], in [4], in assay [5] and in assay [6] was “inactive” throughout. In addition, the Potency result in assay [7], in [8], in assay [9], in assay [10], in [11] and in [12] was “inactive” throughout. Moreover, the Potency result in assay [20], in assay [13] and in assay [14] was “inactive” in each case.
Take `CC[C@H]1OC(=O)[C@H](C)[C@@H](O[C@H]2C[C@@](C)(OC)[C@@H](O)[C@H](C)O2)[C@H](C)[C@@H](O[C@@H]2O[C@@H](C)C[C@H](N(C)C)[C@@H]2O)[C@](C)(O)C[C@@H](C)C(=O)[C@H](C)[C@@H](O)[C@]1(C)O`: the Potency entry in [1], in [2], in [3], in [4], in assay [5] and in assay [6] was “inactive” in each case. Besides, the Potency entry in assay [7], in assay [8], in assay [9], in assay [11], in assay [12] and in [20] was “inactive” in each case. Moreover, the Potency entry in [13] and in assay [14] was “inactive” each time.
For the molecule `O=C(O)C(=O)Nc1cccc(C2=NN=N[N]2)c1`, the Potency result in assay [1], in assay [2], in [3], in assay [4], in assay [5] and in [6] was “inactive” throughout. In addition, the Potency entry in assay [7], in assay [8], in assay [9], in [10], in [11] and in assay [12] was “inactive” in each case. The Potency entry in assay [20], in assay [13] and in assay [14] was “inactive” each time.
Take `C[C@H]1C[C@H]2[C@@H]3CCC4=CC(=O)C=C[C@]4(C)[C@@H]3C(=O)C[C@]2(C)[C@@]1(O)C(=O)CO`: the Potency entry in [1], in assay [2], in assay [3], in assay [4], in [5] and in assay [6] was “inactive” throughout. Also, the Potency result in assay [7], in assay [8], in assay [9], in assay [11], in assay [12] and in assay [20] was “inactive” in each case. Also, the Potency entry in [13] and in assay [14] was “inactive” in each case.
As to `C[C@@H]1CC[C@@]2(OC1)OC1CC3C4CC=C5CC(O)CCC5(C)C4CCC3(C)C1[C@@H]2C` (stereo not given in full), the Potency entry in assay [1], in assay [2], in assay [3], in assay [4], in [5] and in assay [6] was “inactive” throughout. Moreover, the Potency result in [7], in assay [8], in assay [9], in assay [10], in assay [11] and in [12] was “inactive” throughout. Moreover, the Potency entry in [20], in [13] and in assay [14] was “inactive” throughout.
In the case of `C[C@H]1COc2c(N3CCN(C)CC3)c(F)cc3c(=O)c(C(=O)O)cn1c23`, the Potency entry in [1], in [2], in assay [3], in [4], in assay [5] and in assay [6] was “inactive” in each case. Moreover, the Potency result in [7], in [8], in assay [9], in [10], in assay [12] and in [20] was “inactive” each time. Moreover, the Potency entry in [13] and in assay [14] was “inactive” each time.
Turning to `COc1ccc(CCC(=O)c2c(O)cc(O[C@@H]3O[C@H](CO)[C@@H](O)[C@H](O)[C@@H]3O[C@@H]3O[C@@H](C)[C@H](O)[C@@H](O)[C@@H]3O)cc2O)cc1O`, the Potency entry in assay [1], in assay [2], in assay [3], in [4], in [7] and in [8] was “inactive” throughout. Besides, the Potency entry in assay [9], in assay [10] and in assay [12] was “inactive” each time. Also, the Potency was 13.6 µM (active) in assay [5], 13.2 µM (active) in assay [6], 13.2 µM (active) in assay [11] and 3.72 µM (active) in [20].
Turning to `CC(=O)N[C@H]1[C@@H]([C@H](O)[C@H](O)CO)OC(C(=O)O)=C[C@@H]1N=C(N)N`, the Potency entry in [1], in assay [2], in assay [3], in [4], in [5] and in [6] was “inactive” each time. In addition, the Potency entry in assay [7], in assay [8], in assay [9], in assay [10], in assay [11] and in [12] was “inactive” in each case. Moreover, the Potency entry in [20] and in assay [14] was “inactive” throughout.
